This is part of a sample that, as a whole, favours compounds with a hit. Of some 83,000 tested, about 20% had one in any assay.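 Step 1: grow cells in 96-well plates. Step 2: add test compound at a single concentration. Step 3: incubate 48 h. Step 4: record percent growth.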 Unmarked numbers belong to inactive results. Active and inactive are the calls of the source. The calls were made as follows: active = growth percent below 10; inactive = the rest.

What all share (test): NCI-60 one-dose screen, 48 h (100 = growth as untreated, 0 = no growth, -100 = all killed)
What all share (settings): 10 µM unless noted

Test [1] has as its system DU-145 prostate.
In test [2] the test system is K-562 leukemia.
For test [3], the system named is MALME-3M melanoma.
Test [4] concerns MDA-MB-231 breast.
In test [5] the test system is RXF 393 renal.
The test system of test [6] is SF-268 CNS.
The subject of test [7] is SF-295 CNS.
In test [8] the test system is SF-539 CNS.
Test [9] has as its system UACC-257 melanoma.
For test [10], the system named is M14 melanoma.
Test [11] has as its system HCT-15 colon.
The test system of test [12] is HT29 colon.
For test [13], the system named is SNB-75 CNS.
Test [14] concerns SNB-19 CNS.
Test [15] deals with U251 CNS.
Test [16] relates to PC-3 prostate.
In test [17] the test system is SK-MEL-5 melanoma.
Test [18] concerns UACC-62 melanoma.
In test [19] the test system is LOX IMVI melanoma.
The test system of test [20] is SK-MEL-28 melanoma.

Consider `COc1ccc(Br)cc1NC(=O)Nc1cccc2c1ccn2Cc1ccnc(N)c1`, for which the growth in test [1] is 58.7%; in test [2], 4.41% (active); in test [3] it was 42.1%; in test [4], -2.75% (active); in test [5], 16.3%; in test [6], 47.5%. In addition, the growth in [7] is -6.47% (active); in [8], 27.5%; in test [9] it was 32.5%; in [10], -30.2% (active); in test [11], 1.92% (active); in test [12], -40.6% (active). In addition, the growth was 26.7% in [13]; 37.3% in test [14]; 13.9% in [15]; 17.3% in [16]; 23.5% in test [17]; 29% in [18]. Moreover, the growth in test [19] was -68% (active).

In the case of `CCn1c(-c2nonc2N)nc2c(C#CC(C)(C)O)ncc(OC[C@H]3CCCNC3)c21`, the growth in test [1] was 64.4%; in test [2], 38.8%; in [3], 84.2%; in test [4], 84.2%; in [5], 5.93% (active); in test [6], 81%. The growth is 41.4% in test [7]; 27.1% in test [8]; 130% in [9]; 71% in test [10]; 82.4% in test [11]; 56.2% in test [12]. Also, the growth in test [13] was 2.75% (active); in [14], 67.8%; in test [15] it was 41.8%; in test [16] it was 56.1%; in test [17] it was 91.7%; in test [18], 79.8%. Also, in test [19], the growth was 44.1%.

As to `CN1CCC(CNc2ccc3ncc(-c4cccc(OC(F)(F)F)c4)n3n2)CC1`, the growth was 22.5% in test [1]; -47.3% (active) in [2]; -90.2% (active) in test [3]; -80.3% (active) in test [4]; -70.7% (active) in [5]; -33.1% (active) in test [6]. Further, the growth in test [7] is -71.2% (active); in [8] it was -91.4% (active); in test [9], -87.4% (active); in test [10], -73.3% (active); in test [11] it was -35.2% (active); in test [12], -46.1% (active). In addition, the growth in test [13] is -75.1% (active); in [14], -48.6% (active); in test [15] it was -89.2% (active); in test [16], -20.6% (active); in test [17], -99.1% (active); in [18] it was -95% (active). Also, the growth is -83.5% (active) in test [19] and -86.4% (active) in [20].

Take `C=CC(=O)Nc1cccc(Oc2nc(Nc3ccc(N4CCN(C)CC4)cc3)nc3ccsc23)c1`: the growth in test [1] was -48.4% (active); in test [2], -25.6% (active); in test [3], -84.2% (active); in test [4], -58% (active); in test [5], -83.9% (active); in [6] it was 3.11% (active). Also, the growth was 23.9% in [7]; -92.9% (active) in test [8]; -80.8% (active) in test [9]; -81% (active) in test [10]; -21.9% (active) in [11]; -60% (active) in test [12]. The growth was -81.1% (active) in test [13]; 12.8% in [14]; -84.7% (active) in test [15]; -44.5% (active) in [16]; -97.2% (active) in [17]; -78.2% (active) in [18]. Besides, the growth in test [19] was -85% (active).

`C=CCN1C(=O)c2cccc3c(-c4ccc5c(c4)ncn5C4CCCCC4)ccc(c23)C1=O`: the growth in [1] is 72.5%; in test [2], 26.2%; in [3], 56%; in test [4] it was 57.1%; in test [5], 110%; in test [6], 72.4%. The growth in test [7] is 44.5%; in test [8] it was 71.4%; in [9] it was 44.6%; in test [10], 50%; in [11], 44.9%; in [12] it was 23.4%. In addition, the growth in [13] is 50.2%; in test [14], 76.1%; in test [15], 52%; in [16] it was 22.8%; in test [17], -27.8% (active); in [18], 44%. Besides, in test [19], the growth was 50.3%.

For the molecule `CNC(=O)CN1CCC(Oc2cc3c(Nc4cccc(Cl)c4F)ncnc3cc2OC)CC1`, the growth in test [1] was 44.9%; in test [2], 60.9%; in test [3] it was 91.1%; in test [4] it was 43.6%; in [5], 24%; in [6] it was 51%. Besides, the growth in [7] is 76.1%; in test [8], 72.8%; in [9] it was 74.4%; in [10], 84.1%; in [11] it was 66.8%; in test [12] it was 36.8%. In addition, the growth in [13] is 20.9%; in [14], 70.3%; in test [15], 80.4%; in test [16], 65.7%; in [17], 77.2%; in test [18], 86.8%. Further, the growth in [19] is 37.7%.

Regarding `CN1[C@@H]2CC[C@H]1/C(=C\c1ccccc1)C1=C2[C@@H](c2ccccc2)C(C#N)=C(N)O1`, the growth in test [1] was 51.5%; in [2], 64.4%; in test [3], 88.8%; in [4], 94.9%; in [5], 63%; in [6], 77%. Moreover, the growth was 83.8% in [7]; 97.8% in test [8]; 54.6% in test [9]; 75.6% in test [10]; 81.1% in [11]; 67.7% in test [12]. Besides, the growth was 80.4% in test [13]; 83.6% in test [14]; 77.7% in [15]; 72.8% in test [16]; 74.1% in test [17]; 73.9% in test [18].

Consider `Cn1c(Nc2ccc(C(F)(F)F)cc2)nc2cc(Oc3ccnc(-c4ncc(C(F)(F)F)[nH]4)c3)ccc21`, for which the growth was 60.4% in [1]; 61.8% in [2]; -11.7% (active) in test [3]; 51.7% in test [4]; 7.28% (active) in test [5]; 46.1% in test [6]. The growth in [7] was 54.1%; in test [8], 21.2%; in [9], 11.9%; in test [10], 15.7%; in [11], 21.4%; in [12], 6.83% (active). Further, the growth in test [13] is 61.2%; in [14] it was 56.6%; in test [15], 46.3%; in [16], 65.8%; in test [17], 39%; in test [18] it was 8.71% (active). In addition, the growth in test [19] is 34.1%; in [20], 8.35% (active).

The values are drawn from PubChem BioAssay (NCI).
